Drawing on PubChem BioAssay (NCATS), this text covers max response, Potency and outcome for 31 molecules.

Several values for one entry are separate records, joined by “and”; a condition that tells them apart may be missing. Equal entries are not always repeated. A number with no mark means an inactive call. Results filed as inconclusive are left out. A structure can be active in one record and inactive in another. Activity calls are given as the source filed them. The call rests on the fitted dose curve; in most records, active means well fitted curve in the direction sought with a large enough effect; inconclusive means small, poorly fitted or top-dose-only effect, or another doubt; inactive means no such curve, though single readings can be large; an effect the other way counts as inactive or inconclusive.

A short description of the first assay: qHTS Assay for Identifying Gametocytocidal Compounds (AID 743244). Further: potency means the concentration at half of the fitted maximal effect.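 On max response: on the % scale 0 is the no-effect control and ±100 the full control effect; actives lower the fluorescent signal which means gametocytes are killed.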 The settings on record: P. falciparum 3D7 stage III-V gametocytes, alamarBlue, 72 h; max response: stronger effect = lower value. A digest of the protocol:
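Viability read-out was resazurin reduction (alamarBlue, 24 h) measured at Ex 525/Em 598 nm. Beforehand, late-stage (III-V) 3D7 P. falciparum gametocytes at 20,000 cells/well were incubated with compound 72 h at 37C under 5% CO2.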
Regarding `O=C(O)c1ccccc1O`, the max response is 6.2% and -5.06%.
On to `Cc1cc2c(cc1S(N)(=O)=O)S(=O)(=O)CCC2`, for which the max response was 20.4%.
For `NS(=O)(=O)c1cc2c(cc1Cl)NC(CSCc1ccccc1)=NS2(=O)=O`, the max response is -8.8%.
For the molecule `O=C(Oc1ccccc1C(=O)O)c1ccccc1O`, the max response is -1.86%.
As to `NC(=O)N/N=C/c1ccc([N+](=O)[O-])o1`, the Potency is 35.5 µM (active) and the max response was 4.19%.
`C[C@]12CC[C@@H]3c4ccc(O)cc4CC[C@H]3[C@@H]1CC[C@@H]2OC(=O)CCC1CCCC1`: the max response is -9.98% and 14%.
For `C[C@](N)(Cc1ccc(O)cc1)C(=O)O`, the max response was 18.5% and 8.95%.
As for `Oc1ccc(C(O)CNCCCCCCNCC(O)c2ccc(O)c(O)c2)cc1O` (stereo not given), the max response is -5.82%.
Still for that read-out and setting: then `CC(C)(C)NCC(O)COc1ccc(NC(=O)NC2CCCCC2)cc1` (stereo not given), with 11.9%; and `CC(O)COc1ccccc1` (stereo not given), with 8.99%; and `C[C@@H]1CCN(C(=O)[C@H](CCCN=C(N)N)NS(=O)(=O)c2cccc3c2NC[C@H](C)C3)[C@@H](C(=O)O)C1`, with -0.0233%.
As for `O=S(=O)(O)c1cc(I)c(O)c2ncccc12`, the max response was 5.64%.
As to `O=C1O[C@H]([C@@H](O)CO)C(O)=C1O`, the max response was -4.25% and 24.7%.
For `CC1(C)S[C@@H]2[C@H](NC(=O)Cc3ccccc3)C(=O)N2[C@H]1C(=O)O` (tested in a mixture with another compound), the max response is -2.5%.
With `COc1cc2[nH]c(=O)[nH]c(=O)c2cc1OC`, the max response was 5.15%.
On to `CCCCC/C(C=O)=C\c1ccccc1`, for which the max response is 8.31%.
As to `CN1CCOC(c2ccccc2)c2ccccc2C1` (stereo not given), the max response is -7.73%.
On to `Cc1c(O)cccc1C(=O)N[C@@H](CSc1ccccc1)[C@H](O)CN1C[C@H]2CCCC[C@H]2C[C@H]1C(=O)NC(C)(C)C`, for which the max response was 0.0084%.
Regarding `Oc1cccc(O)c1`, the max response is -1.48%.
Regarding `CC(=O)OCC(=O)[C@@]1(O)CC[C@H]2[C@@H]3CCC4=CC(=O)CC[C@]4(C)[C@H]3C(=O)C[C@@]21C`, the max response is -5.84%.
Take `CCOC(=O)c1ccc(O)cc1`: the max response was 10.3%.
`O=C(O)[C@@H]1CSCN1`: the max response was -11.5%.
Take `C[C@H](N)[C@H](O)c1cccc(O)c1`: the max response is 5.58%.
For `NCCNCCNCCNCCN`, the max response was -2.7%.
In the case of `OC[C@H]1O[C@@H](O[C@@H]2[C@@H](CO)O[C@](O)(CO)[C@H]2O)[C@H](O)[C@@H](O)[C@H]1O`, the max response is -3.99%.
For the molecule `Nc1ccc(S(=O)(=O)Nc2ccccc2)cc1`, the max response was -2.25%.
For the molecule `CCCOC(=O)c1ccccc1`, the max response was -2.44%.
With `O=S(=O)(O)NC1CCCCC1`, the max response is -6.77%.
The same measure, in the same setting: then `CC1=C(CC(=O)O)c2cc(F)ccc2/C1=C\c1ccc(S(C)=O)cc1` (stereo not given), with -9.81% and 32%.

A short description of a further assay: qHTS assay for cell viability of HEK293 cells (AID 743288). Further: on the % scale 0 is the no-effect control and ±100 the full control effect; nearly all actives have a fitted effect of over 50% in size. The settings on record: ATP luminescence (CellTiter-Glo), 18 h, stronger effect = lower value. A digest of the protocol:
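Readout is luciferase-coupled ATP content (CellTiter-Glo luminescence, 30 min room temperature) as a measure of metabolically competent cells. Parental HEK293 cells were plated 5 h or more before compound addition, then treated 18 h at 37 C.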
For the molecule `NC(=O)N/N=C/c1ccc([N+](=O)[O-])o1`, the max response is -5.04% and -17.6%.
`CN(C)CCC=C1c2ccccc2CCc2ccccc21`: the max response was -2.39% and -37.1%.
With `CC(O)COc1ccccc1` (stereo not given), the max response was 1.97%.
As for `O=C1O[C@H]([C@@H](O)CO)C(O)=C1O`, the max response was -2.8% and 5.16%.
Consider `Oc1cccc(O)c1`, for which the max response is 11.8%.
As for `CCOC(=O)c1ccc(O)cc1`, the max response is -3.62%.
As to `NCCNCCNCCNCCN`, the max response was -15.2% and 3.69%.
Take `O=S(=O)(O)NC1CCCCC1`: the max response was -0.923%.

A short description of another assay: qHTS assay for cell viability of the p53RE-bla HCT-116 cell line (AID 743292). Further: nearly all actives have a fitted effect of over 55% in size. Further: potency means the concentration at half of the fitted maximal effect. The note with it: p53RE-bla HCT-116 viability, ATP luminescence, 16 h; series mostly up to 95 µM. The method, boiled down:
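ATP-based luminescence, 16 h compound exposure at 37 C, p53RE-bla HCT-116 cells at 4,000/well.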
With `NC(=O)N/N=C/c1ccc([N+](=O)[O-])o1`, the Potency result is “inactive”.
Consider `CN(C)CCC=C1c2ccccc2CCc2ccccc21`, for which the Potency result is “inactive”.
The same measure, in the same setting: then `CC(O)COc1ccccc1` (stereo not given), with “inactive”.
As to `CN(C)CCCN1c2ccccc2CCc2ccccc21`, the Potency result is “inactive”.
For the molecule `O=C1O[C@H]([C@@H](O)CO)C(O)=C1O`, the Potency entry was “inactive”.
On the same count and under the same terms, then `Cc1c(O)cccc1C(=O)N[C@@H](CSc1ccccc1)[C@H](O)CN1C[C@H]2CCCC[C@H]2C[C@H]1C(=O)NC(C)(C)C`, with 28.2 µM (active); and `Oc1cccc(O)c1`, with “inactive”.
For the molecule `CCOC(=O)c1ccc(O)cc1`, the Potency result was “inactive”.
In the case of `NCCNCCNCCNCCN`, the Potency entry is “inactive”.
Take `O=S(=O)(O)NC1CCCCC1`: the Potency entry is “inactive”.

A further assay can be described thus: qHTS assay for measurement of the activity of small molecule inhibitors on Zika virus induced Caspase-3 activity in human astrocytoma cells (AID 1224859).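 Further: plate controls were ZIKV-infected untreated cells for no effect and uninfected cells for full effect.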 The settings on record: SNB-19 ZIKV-induced caspase-3/7, luminescence, 6 h; series mostly up to 45.7 µM. A digest of the protocol:
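Luminescent caspase-3/7 read-out (30 min reagent, room temperature) in human SNB-19 cells infected 6 h with ZIKV (2 FFU/cell) after 1 h compound pre-incubation; Data were normalised to uninfected and infected wells.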
As to `O=C(O)c1ccccc1O`, the result was inactive.
Take `Cc1cc2c(cc1S(N)(=O)=O)S(=O)(=O)CCC2`: the call was inactive.
With `NS(=O)(=O)c1cc2c(cc1Cl)NC(CSCc1ccccc1)=NS2(=O)=O`, the call was inactive.
For the molecule `O=C(Oc1ccccc1C(=O)O)c1ccccc1O`, the outcome was inactive.
Take `NC(=O)N/N=C/c1ccc([N+](=O)[O-])o1`: the molecule was called inactive.
On to `C[C@]12CC[C@@H]3c4ccc(O)cc4CC[C@H]3[C@@H]1CC[C@@H]2OC(=O)CCC1CCCC1`, for which the molecule was classed as inactive.
Take `C[C@](N)(Cc1ccc(O)cc1)C(=O)O`: the outcome was inactive.
On to `Oc1ccc(C(O)CNCCCCCCNCC(O)c2ccc(O)c(O)c2)cc1O` (stereo not given), for which the molecule was called inactive.
With `CN(C)CCC=C1c2ccccc2CCc2ccccc21`, the molecule was called inactive.
For the molecule `CC(O)COc1ccccc1` (stereo not given), the result was inactive.
`C[C@@H]1CCN(C(=O)[C@H](CCCN=C(N)N)NS(=O)(=O)c2cccc3c2NC[C@H](C)C3)[C@@H](C(=O)O)C1`: the call was inactive.
As for `CN(C)CCCN1c2ccccc2CCc2ccccc21`, the result was inactive.
Turning to `O=S(=O)(O)c1cc(I)c(O)c2ncccc12`, the result was inactive.
As to `O=C1O[C@H]([C@@H](O)CO)C(O)=C1O`, the call was inactive.
Same read-out and setting: in the case of `CC1(C)S[C@@H]2[C@H](NC(=O)Cc3ccccc3)C(=O)N2[C@H]1C(=O)O` (tested in a mixture with another compound) it was “inactive”; in that of `COc1cc2[nH]c(=O)[nH]c(=O)c2cc1OC`, “inactive”; in that of `CCCCC/C(C=O)=C\c1ccccc1`, “inactive”.
Take `Cc1c(O)cccc1C(=O)N[C@@H](CSc1ccccc1)[C@H](O)CN1C[C@H]2CCCC[C@H]2C[C@H]1C(=O)NC(C)(C)C`: the result was inactive.
Still for that read-out and setting: then `CC(=O)OCC(=O)[C@@]1(O)CC[C@H]2[C@@H]3CCC4=CC(=O)CC[C@]4(C)[C@H]3C(=O)C[C@@]21C`, with “inactive”; and `CCOC(=O)c1ccc(O)cc1`, with “inactive”; and `O=C(O)[C@@H]1CSCN1`, with “inactive”.
On to `C[C@H](N)[C@H](O)c1cccc(O)c1`, for which the result was inactive.
Turning to `OC[C@H]1O[C@@H](O[C@@H]2[C@@H](CO)O[C@](O)(CO)[C@H]2O)[C@H](O)[C@@H](O)[C@H]1O`, the molecule was classed as inactive.
As to `Nc1ccc(S(=O)(=O)Nc2ccccc2)cc1`, the call was inactive.
`CCCOC(=O)c1ccccc1`: the call was inactive.
On to `O=S(=O)(O)NC1CCCCC1`, for which the molecule was called inactive.
As to `CC1=C(CC(=O)O)c2cc(F)ccc2/C1=C\c1ccc(S(C)=O)cc1` (stereo not given), the molecule was classed as inactive.
